Not all results are given here.
aSyn UTR act: Activators working through SNCA 5'UTR binding (MLPCN); alpha-synuclein 5'UTR reporter, activators screen; activity score, % (tested at 7.5 µM), hits read low; 300,000 compounds, 7.1% hits; in the data active means activity score below about -60%
Numbers stand for hits; i = inactive.

SMILES	aSyn UTR act
CCOC(=O)c1ccc(NC(=O)Oc2ccccc2)cc1	-66
CCC(C)[C@H](NC(=O)[C@@H]1Cc2ccccc2CN1)C(=O)Nc1ccc2c(c1)OCO2 (stereo not given in full)	-100.9
O=C(Nc1cccc(C(=O)Nc2ccc(Br)cc2)c1)c1ccccc1	-111
CNc1nc(-c2ccc3c(c2)CCN3C(=O)c2ccccc2F)cs1	-90
O=C(O)c1ccc2c3n(nc2c1)-c1ccc(Cl)cc1CO3	-161
CN(C)c1ccc(N=Nc2ccccc2C(=O)OCC(=O)N(C)c2ccccc2)cc1	-83
O=C(NC(=S)Nc1ccc(N2CCOCC2)cc1)c1ccccc1	-147.5
Cc1occc1C(=O)NNC(=S)Nc1ccccc1	-88
COc1ccc2cc(/C(C)=N/NC(=O)C3CC3)ccc2c1	-135
C/C(N)=C(/C#N)C(=O)CSc1nnc(-c2ccc3c(c2)OCO3)o1	i
CCN(CC)S(=O)(=O)c1cc(C(=O)Oc2cccc(-c3cnc4ccccc4n3)c2)ccc1Br	-99
Cc1cc(N2CCOCC2)ccc1/C=C\[N+](=O)[O-]	-100.8
CC(C)CCn1c(SCc2ccc(Cl)cc2)nc2c1c(=O)[nH]c(=O)n2C	i
FC(F)(F)c1ccc(NC(=S)NC2CCCCC2)cc1	-78
COc1ccc(CC(=O)c2ccc(O)cc2O)cc1	-85
Cc1cc(C)c2c(N)c(C(=O)Nc3ccccc3F)sc2n1	-157.4
Nc1nc(-c2cc(O)ccc2[N+](=O)[O-])cc(-c2ccccc2)c1[N+](=O)[O-]	-120
Cc1ccc2nc(NC(=O)c3ccc4ncsc4c3)sc2c1	-145
COc1ccc(-c2cc(COc3ccccc3)on2)cc1	-132
Cc1ccc(CC(=O)O/N=C(\N)c2ccccn2)cc1	-89
COc1ccc(NC(=O)c2cccc(Oc3ccccc3)c2)cn1	-109
CC(=O)c1c(C)[nH]c(C(=O)OCc2ccccc2)c1C	-145.2
CC1=CN2C(=N)/C(=C/c3ccc(Sc4ccc(C)cc4)o3)C(=O)N=C2S1	-78
COc1cc2cc3c(N)c(C(=O)NCc4ccco4)sc3nc2cc1OC	-284
Cc1ccc(-c2cc(-c3ccccc3Cl)[nH]n2)c(O)c1	-221
SMILES	aSyn UTR act
CCC1(c2ccc(Cl)cc2)NC(=S)N(c2ccc(C)cc2)N1 (stereo not given)	-308
O=C(CCc1ccccc1)Nc1cc2c(cc1Cl)OCCO2	-134.7
CC1CCN(S(=O)(=O)N2CCC(C(=O)NC3CCCC3)CC2)CC1	-97
C=C1CCC2[C@](C)(CO)[C@H](O)CC[C@@]2(C)[C@@H]1C/C=C1\C(=O)OC[C@H]1O (stereo not given in full)	-151
Cc1cccc(NC(=O)Cc2noc3ccccc23)c1	-82.3
Cc1ccc(-c2cc(C(=O)NC3CCCCC3)no2)cc1	-163
Oc1ccccc1C1CC(c2cccs2)=NC(c2ccc(Cl)cc2)N1 (stereo not given)	-94.0
CCC(=O)Nc1cc(C(=O)OCC(=O)c2ccccc2Cl)ccc1C	-168
COc1ccc(-c2cc(=O)c3c(O)c(OC)c(O)cc3o2)cc1	i
O=C(N/N=C/c1cccc(F)c1)c1c(O)c2c([nH]c1=O)CCCC2	-137
Cc1ccc(NC2=CC(=O)C(=O)c3ccccc32)cc1	i
COc1ccc(-c2noc(-c3ccoc3C)n2)cc1OC	-131.8
C=CCc1ccc(OCc2ccc(C(=O)Nc3ccc(NC(C)=O)cc3)o2)c(OC)c1	-74.2
Cc1c(C(=O)OC2CCCC2C)[nH]c2c1C(=O)CCC2 (stereo not given)	-92
O=C(N/N=C/c1ccccc1Cl)c1[nH]c2ccc(Br)cc2c1-c1ccccc1	i
Cc1cn(-c2cc(C(=O)Nc3ccc(C)c(NC(=O)C(=O)c4c[nH]c5ccccc45)c3)cc(C(F)(F)F)c2)cn1	i
Clc1ccc(-c2cn3c(n2)SCC3)cc1	-186.5
COc1ccc(C(=O)N/C(N)=N/c2nc3ccccc3o2)cc1	-215.9
COc1ccc(/C=C/C(=O)NC(=S)N2CCN(c3ccccn3)CC2)cc1	-122
Cc1cccc(NC(=O)c2cnc3scc(C)n3c2=O)c1	-181
O=C(Nc1ccc(F)cc1F)c1noc2c1CCC2	-169
O=C(OCc1ccccc1)N1CCc2ccccc21	-119
Cc1ccc(C)c(Nc2c([N+](=O)[O-])cc(C(=O)N3CC(=O)Nc4ccccc43)cc2[N+](=O)[O-])c1	i
O=C(Nc1ccccc1)c1ccc(-c2ccc([N+](=O)[O-])cc2)o1	-98
O=C1C(C=NCc2ccco2)=C(O)c2ccccc21	-141
SMILES	aSyn UTR act
COc1ccc(NCc2nnc(SCC(=O)Nc3cc(C(F)(F)F)ccc3Cl)o2)cc1	-62.9
CC(C)c1ccc2c(c1)C(c1ccc(N3CCOCC3)cc1)=NNC(c1cccs1)=N2	-103
CCOc1ccccc1C(=O)Nc1ccc2nc3n(c(=O)c2c1)CCCCC3	-77
COc1ccc2[nH]c(C(=O)Nc3ccc4c(c3)OCO4)cc2c1	-134
CCOC(=O)CSc1nc2cc(OCC)ccc2cc1C#N	-209
COc1cccc(NC(=O)CCC(=O)Nc2ccc3nc(N4CCOCC4)cc(C)c3c2)c1	-148.9
O=C(NC1CCCCC1)c1cc(-c2ccc(O)cc2)on1	-153
CCN(Cc1ccccc1)C(=O)CCCOc1ccccc1	-91
CC(C)(C)c1ccc(NC(=O)COC(=O)C2(C)CC2(Cl)Cl)cc1 (stereo not given)	-138.1
Cc1ccc2nc(NC(=O)C3CC3C)sc2c1 (stereo not given)	-105
Cc1[nH]c2ccccc2c1C(=O)C(=O)Nc1ccc2c(c1)OCCO2	-126
CCSc1nnc(NC(=O)NC2CCCCC2)s1	-64
O=C(/C=C/N1CCOCC1)c1ccc(-c2ccccc2)cc1	-123
N/C(=N\OC(=O)c1cccs1)c1cccc([N+](=O)[O-])c1	-130
CSCC(=O)N1CCc2ccc(NC(=O)c3ccccc3Cl)cc2C1	-117
COc1ccc(C(=O)c2cc3cccc(OC)c3o2)cc1	-161.5
CCC1=Nc2cc(C(=O)NCCCOC)ccc2Sc2ccccc21	i
O=C(c1ccc2c3n(nc2c1)-c1ccc(Cl)cc1CO3)N1CCCCC1	-138
Cc1oc(C(C)(C)C)cc1C(=O)Nc1cccc(C(=O)O)c1	-114
CCC(=O)c1ccc(SC(=O)N(C)C)cc1O	-67.6
O=C(CSc1nnc(-c2ccccc2)o1)N1CCCC1	-102
CCOC(=O)c1cccc(NC(=O)/C=C/c2ccc3c(c2)OCO3)c1	i
COc1ccc(NCc2nnc(SCC(=O)Nc3cc(C)cc(C)c3)o2)cc1	-64.7
COc1ccc(C(=O)N/N=C/c2c[nH]c3ccccc23)cc1	-70
CNc1ccccc(-c2ccc3cc4c(cc3n2)OCO4)c1=O	-215
SMILES	aSyn UTR act
O=C(Nc1ccc(S(=O)(=O)N2CCc3ccccc32)cc1)c1ccc2c(c1)OCO2	-73
COc1ccc2oc(=O)c(C(=O)N3CCN(c4ccccc4)CC3)cc2c1	-68.1
COc1ccccc1-n1cc2ccc([N+](=O)[O-])cc2n1	-119
CCOC(=O)c1ccc(-c2nnc(-c3ccc(Cl)cc3Cl)o2)cc1	-207
O=C(c1cc(COc2c(F)cccc2F)on1)N1C[C@H]2CC[C@H]1C2	-114
CN(C)S(=O)(=O)Oc1cccc(C(=O)Nc2ccccc2Cl)c1	-91
CSc1cccc(NC(=O)/C=C/c2cccc(Cl)c2)c1	-218
O=S(=O)(Nc1ccc(-c2nc3cccnc3s2)cc1)c1cccs1	-89
CCCCOc1ccc(CSC2=NCCN2)cc1[N+](=O)[O-]	-82
CCCCNC(=O)CCC(=O)Nc1ccc2nc(N3CCOCC3)cc(C)c2c1	-86.5
COc1ccc(NC(=O)c2cccc3ccccc23)cc1	-95.6
Cc1ccc(-c2nc(C=Nc3ccccc3)c(O)o2)cc1	-101.7
Cc1ccc2nc(-c3ccc(NC(=O)CSc4nc(N)cc(=O)[nH]4)cc3)sc2c1	-177
COC(=O)c1ccccc1NC(=O)c1ccc(-c2ccc(Br)cc2)o1	-106
